# What was measured:
# Assay in all cases: PBM binding z-score (relative to random genomic background probes); higher = stronger binding; sequences stand for … in GC…GCGATTGACAGCGTAGAATGAAGG
# [1] = tested on: PPARg:RXRa DBDmut IVT, anti-RXR (DBD mutation: RXRa K156A/R161A, NR concentration 270 nM, RXRa partner concentration 90 nM)
# How it was run: (§1)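 Antibodies against each partner of ligand-free nuclear receptor dimers (one per run) detected binding on custom Agilent 4×180K protein-binding microarrays after 1 h incubation. The double-stranded probes had 34-nt variable regions carrying direct-repeat seeds, single-nucleotide variants, half-site ablations and random human genomic background sequences. Binding z-scores, from regression-normalized fluorescence, use the random background probes as reference.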
# [2] = tested on: PPARg:RXRa IVT, anti-PPARg (NR concentration 270 nM, RXRa partner concentration 90 nM)
# How it was run: as §1
# [3] = tested on: PPARg DBDmut:RXRa IVT, anti-PPARg (DBD mutation: PPARg1 K132A/R137A, NR concentration 270 nM, RXRa partner concentration 90 nM)
# How it was run: as §1
# [4] = tested on: PPARg DBDmut IVT, anti-PPARg (DBD mutation: PPARg1 K132A/R137A, NR concentration 270 nM)
# How it was run: as §1
# [5] = tested on: PPARg homodimer (NR concentration 180 nM)
# How it was run: as §1
# [6] = tested on: PXR:RXRa (NR concentration 270 nM, RXRa partner concentration 90 nM)
# How it was run: as §1
# [7] = tested on: PXR homodimer (NR concentration 270 nM)
# How it was run: as §1
# [8] = tested on: RARa:RXR (NR concentration 270 nM, RXRa partner concentration 90 nM)
# How it was run: as §1
# [9] = tested on: RARa homodimer (NR concentration 270 nM)
# How it was run: as §1
# [10] = tested on: RARb:RXRa (NR concentration 270 nM, RXRa partner concentration 90 nM)
# How it was run: as §1
# [11] = tested on: RARb homodimer (NR concentration 270 nM)
# How it was run: as §1
# [12] = tested on: RARg:RXRa (NR concentration 270 nM, RXRa partner concentration 90 nM)
# How it was run: as §1
# [13] = tested on: RARg homodimer (NR concentration 270 nM)
# How it was run: as §1
# [14] = tested on: RXRa DBDmut IVT, anti-RXR (DBD mutation: RXRa K156A/R161A, NR concentration 90 nM)
# How it was run: as §1
# [15] = tested on: RXRa homodimer (NR concentration 180 nM)
# How it was run: as §1
# [16] = tested on: THRa:RXRa (NR concentration 90 nM, RXRa partner concentration 90 nM)
# How it was run: as §1
# [17] = tested on: THRa homodimer (NR concentration 90 nM)
# How it was run: as §1
# [18] = tested on: VDR homodimer (NR concentration 270 nM)
# How it was run: as §1
Sequence,PBM binding z-score [1],PBM binding z-score [2],PBM binding z-score [3],PBM binding z-score [4],PBM binding z-score [5],PBM binding z-score [6],PBM binding z-score [7],PBM binding z-score [8],PBM binding z-score [9],PBM binding z-score [10],PBM binding z-score [11],PBM binding z-score [12],PBM binding z-score [13],PBM binding z-score [14],PBM binding z-score [15],PBM binding z-score [16],PBM binding z-score [17],PBM binding z-score [18]
TCTGCTAGGTAAACGATGGTCAGCTAATCTGCTA,1.06,0.192,-0.37,-0.397,-1.72,-0.369,-0.821,-0.233,-1.63,-0.0745,-0.48,-0.193,-0.441,-0.148,0.132,-0.11,-1.01,-0.963
CCTACTGGGCCAAAGGTCATTTATTCCAATGCTC,5.13,6.94,0.54,0.179,5.03,5.54,1.8,6.34,2.22,4.25,4.42,5.3,4.03,1.55,6.1,3.27,0.735,3.04
GCATATAGGTAATACAAGGTGAAAGTTCGATTGT,3.93,3.61,1.22,1.17,1.2,1.86,0.639,2.6,1.1,0.778,1.57,0.972,0.602,0.513,1.5,4.27,1.28,0.723
AGAACGAGGGCAATGAGTGGATAGCACGGGTGGC,3.17,2.32,0.26,-0.542,-0.143,-0.0216,-0.0699,-0.0529,0.296,1.72,0.709,0.805,1.49,1.05,0.694,0.576,-0.226,0.818
CCTCGGAGGGCAACAGGAGGTCAGAGCTGCCAGA,0.555,1.54,-1.74,-1.13,1.67,3.35,-0.207,3.63,0.286,3.71,3.73,5.71,4.23,0.315,3.16,3.26,0.313,1.22
GCCAGTTGGTCAGTAAAAGGTCACACACCGGTCG,0.399,2.44,0.21,0.231,3.78,5.1,1.14,5.76,1.88,4.14,5.25,5.38,4.92,0.354,5.25,3.38,1.65,1.83
TCTATTAGTTGAAGGTCAACCGACGAGTCCGTTT,2.82,2.45,1.21,0.836,3.86,4.22,2.78,4.4,3.23,4.02,4.21,4.22,4.39,2.25,4.15,3.13,1.93,3.45
CCGACTGGGGCAGGGTTACCATAACGCACAGCCA,1.51,2.47,-0.73,-1.24,0.145,0.395,-0.445,0.895,-0.407,0.803,1,0.693,0.718,-1.08,1.06,0.632,-0.0778,-0.615
CAGCCTAGGTCAGGGCCAATATAGGAGGAACGTT,1.3,1.88,-0.288,-1.23,0.413,0.404,-0.114,0.941,0.127,3.5,2.42,3.05,3.61,0.0153,1.69,2.07,0.573,0.171
ATATGTAGGTTATAGGGTCATTCAGTTTGCGCAT,7.51,7.16,2.03,1.57,3.17,4.88,8.92,5.18,1.96,3.19,3.76,4.28,3.26,2.26,4.98,3.83,3.31,4.34
ATCGAAGGGTCGAGGTGAGTATAGAGAAAGGGAA,-0.0932,1.19,0.848,0.0579,1.27,1.26,0.308,1.74,1.01,2.51,1.75,2.29,2.48,0.466,2.29,2.17,0.731,0.278
TTTCGGAGGACACGAAAGGTCAGAGCTCGACATC,0.372,2.08,-0.0451,0.278,4.65,4.29,0.968,4.44,1.88,4.32,4.68,4.88,5.29,0.16,4.66,3.85,1.39,1.04
CGTCCAAGGTTATAGGAGGTCAGTGAAGACAGAT,1.11,2.3,0.293,0.256,3.21,5.24,1.46,3.66,0.744,3.48,3.79,3.62,3.5,1.48,2.87,4.89,1.69,2.1
TAGCCTAGGTCATTCAGGGGCCAGTTTAGAAAGC,1.47,2.77,0.115,0.428,0.877,2.37,-0.0546,3.52,-0.367,3.61,3.42,5.71,4.11,1.65,2.56,3.67,0.971,1.28
TAGCCTAGGTCATGCGGGCCAGTATCGTGTCGGC,1.85,2.82,-0.0878,-0.59,0.211,1.41,-0.532,2,-0.99,3.49,2.77,4.03,4.3,0.371,3.1,2.88,1.17,0.528
